Experimental data: PubChem BioAssay AID651813 (National Center for Advancing Translational Sciences (NCATS), 2012)
About 1,100 (52%) of roughly 2,100 compounds were called active. About 27% were inconclusive and are not listed. So high a share suggests a set chosen from earlier hits. The list shows a part of the results. Unmarked numbers belong to inactive results. Calls follow the shape of the dose curve; as a rule, active = well fitted inhibition curve with a large enough effect; inconclusive = small, poorly fitted or top-dose-only effect; inactive = no such curve, though single readings can be large or run the other way.

Each compound was assayed against DNA dC->dU-editing enzyme APOBEC-3G (Homo sapiens) (UniProt Q9HC16) (assay: qHTS for inhibitors of Vif-A3G interactions: Cherry picks counterscreen). Settings: HeLa A3G-eYFP + Vif (tagged APOBEC3G with the HIV-1 protein that degrades it), eYFP fluorescence, 24 h.
Method in brief: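 HeLa cells stably expressing A3G-eYFP and Vif were treated for 24 h at 37 deg C with compounds at several concentrations; yellow fluorescence (Ex 488 nm, Em 500-530 nm) read by Acumen Explorer, MG132 as positive control.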
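Also: hits raise yellow fluorescence by blocking Vif-driven A3G-eYFP degradation; nearly all actives have a fitted effect of over 70% in size.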
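For max response in this document: max response given as percent of control signal.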
Potency is read from the fitted curve at half-maximal effect.

Sequence of DNA dC->dU-editing enzyme APOBEC-3G (Homo sapiens) (Q9HC16 whole entry, looked up): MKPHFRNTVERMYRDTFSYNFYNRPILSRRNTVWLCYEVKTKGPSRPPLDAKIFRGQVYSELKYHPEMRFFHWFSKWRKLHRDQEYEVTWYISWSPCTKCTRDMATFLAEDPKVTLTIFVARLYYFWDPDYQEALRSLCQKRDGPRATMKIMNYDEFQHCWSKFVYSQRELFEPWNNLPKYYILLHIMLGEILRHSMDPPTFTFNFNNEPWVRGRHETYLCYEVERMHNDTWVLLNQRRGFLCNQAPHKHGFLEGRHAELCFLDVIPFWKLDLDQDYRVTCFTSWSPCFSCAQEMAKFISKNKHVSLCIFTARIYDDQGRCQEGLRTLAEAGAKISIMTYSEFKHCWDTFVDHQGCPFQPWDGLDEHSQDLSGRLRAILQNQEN

| Structure (SMILES) | Potency | max response |
| --- | --- | --- |
| Cc1cc(/C=C2\SC(=S)N(Cc3ccco3)C2=O)c(C)n1-c1ccccc1 | 23.1 µM (active) | – |
| COc1ccc2c(c1)c1nc3ccccc3nc1n2Cc1ccc(OC)c(OC)c1 | 25.9 µM (active) | – |
| Cc1cc(C(=O)N/N=C/c2ccc(C)o2)c2ccccc2n1 | 4.98 µM (active) | – |
| COc1ccc2o/c(=N/NC(=O)c3cccs3)c(C(N)=O)cc2c1 | 12.5 µM (active) | – |
| C=CCn1cc(/C=C/c2cc[n+](C)cc2)c2ccccc21 | 0.886 µM (active) | – |
| CN(C)c1ccc(/C=C/c2ccnc3c(Cl)cccc23)cc1 | 11.6 µM (active) | – |
| CN1CCN(c2ccc([N+](=O)[O-])cc2C(=O)c2ccc(Br)cc2)CC1 | 4.98 µM (active) | – |
| O=C(NC(=S)Nc1ccc(-c2ccccc2)cc1)c1ccccc1 | – | 2.13% |
| CN(C)c1ccc(/C=C/C(=O)c2ccc(O)cc2)cc1 | – | 57% |
| CC(C)(C)NC(=S)N/N=C\c1ccc(-c2ccc([N+](=O)[O-])cc2)o1 | 10.3 µM (active) | – |
| CC[n+]1ccccc1/C=C1\Sc2ccc(C)cc2N1C | 20.6 µM (active) | – |
| Cc1cc(N(C)C)c(C)cc1/C=C/c1ccnc2ccccc12 | 10.3 µM (active) | – |
| CCCn1c(C2CCCN2c2nc(-c3cccc(Br)c3)cs2)nc2ccccc21 (stereo not drawn) | – | -7.22% |
| CC(=O)Nc1ccc(S(=O)(=O)N2CCSc3ccccc32)cc1 | 4.98 µM (active) | – |
| Cc1cc(C)c2cc3c(N)c(C(=O)Nc4c(C)[nH]c(=O)[nH]c4=O)sc3nc2c1 | 11.6 µM (active) | – |
| Cc1ccc2nc(/C(C#N)=C/c3ccc(-c4ccccc4C(=O)O)o3)[nH]c2c1 | – | 43.5% |
| CCOc1cc(S(=O)(=O)NCc2ccc(OC)cc2)c(OCC)cc1-n1cnnn1 | 8.86 µM (active) | – |
| CCN(CC)c1ccc2cc(-c3nc(-c4cc(OC)c(OC)c(OC)c4)no3)c(=O)oc2c1 | 0.517 µM (active) | – |
| Cc1cc(C)cc(C(=O)N2CC(=O)Nc3ccccc32)c1 | 0.704 µM (active) | – |
| O=C1OCC2=C1C(c1ccc3c(c1)OCO3)c1cc3c(cc1O2)OCO3 (stereo not drawn) | 2.23 µM (active) | – |
| COc1ccc(C(=S)N2CCN(c3cccc(Cl)c3)CC2)c(OC)c1 | 3.53 µM (active) | – |
| COc1ccc2nc(SCC(=O)N3CC(=O)Nc4ccccc43)c(C#N)cc2c1 | 18.4 µM (active) | – |

| Structure (SMILES) | Potency | max response |
| --- | --- | --- |
| CC(=O)Nc1cccc(-c2ccnc3c2CC(C(=O)NCc2cccs2)O3)c1 (stereo not drawn) | 2.23 µM (active) | – |
| CCOc1ccc(C2CC(c3c(O)c4ccccc4oc3=O)=NN2c2ccccc2)cc1OC (stereo not drawn) | 5.17 µM (active) | – |
| c1ccc2[nH]c(NN=C3CCCCCC3)nc2c1 | – | 0.674% |
| O=C1c2cccc3c(N4CCCCC4)ccc(c23)C(=O)N1c1cccc(O)c1 | 2.59 µM (active) | – |
| O=C(Cc1n[nH]c(=O)c2ccccc12)OCC(=O)c1ccc2c(c1)OCCO2 | 2.8 µM (active) | – |
| COc1ccc(-c2ccc3c(c2)S(=O)(=O)c2cccc(C(=O)NCCOc4ccccc4)c2C3=O)cc1OC | 14 µM (active) | – |
| c1ccc2c(c1)nc(N1CCOCC1)c1nnnn12 | – | -18.6% |
| CN(C)c1ccc(/C=C/c2ccncc2)cc1 | 2.59 µM (active) | – |
| Cc1ccc(-c2cc(C(=O)N/N=C/c3c[nH]c4ccccc34)[nH]n2)cc1 | 4.98 µM (active) | – |
| CN(C)c1ccc(C=Cc2nccc3ccccc23)cc1 | 14 µM (active) | – |
| O=C(NCC1CCCO1)c1nn2c(C(F)(F)F)cc(-c3cc(Br)cs3)nc2c1Br (stereo not drawn) | 16.4 µM (active) | – |
| Fc1ccc(-c2cnn3c(-c4cccs4)ccnc23)cc1 | 5.59 µM (active) | – |
| CN1/C(=C\C=C2/SC(=S)N(CC(=O)O)C2=O)C(C)(C)c2ccccc21 | – | 52.2% |
| COc1cc(C2C3=C(COC3=O)Oc3cc4c(cc32)OCO4)ccc1OC(C)=O (stereo not drawn) | 1.77 µM (active) | – |
| Cc1ccc(O)c(Nc2c3ccccc3nc3ccccc23)c1 | – | 10.9% |
| COc1ccc(S(=O)(=O)Nc2cccc3ccccc23)cc1 | 5.17 µM (active) | – |
| COc1ccc(NC(=O)c2cc(-c3ccccc3OC)on2)cc1 | 3.14 µM (active) | – |
| Cn1c(N)c(-c2ccccc2)c2ccc([N+](=O)[O-])cc2c1=O | 5.59 µM (active) | – |
| O=C1/C(=C/c2ccc(O)cc2)SC(=S)N1CC1CCCO1 (stereo not drawn) | – | -5.85% |
| COc1cc(/C=C2\C(=N)N3N=C(S(C)(=O)=O)SC3=NC2=O)ccc1OC(=O)c1ccco1 | – | 53.1% |
| Cc1ccc(Cc2c(C3CCCCC3)nc3ccc(C)cn23)cc1 | – | 27.2% |
| COc1cccc(C2CC(c3ccccc3)=NN2S(=O)(=O)c2ccc(C)cc2)c1OC (stereo not drawn) | 18.4 µM (active) | – |

| Structure (SMILES) | Potency | max response |
| --- | --- | --- |
| Cc1ccc(/C=C2/NC(=O)N(Cc3ccccc3)C2=O)s1 | 20.6 µM (active) | – |
| O=C(c1ccccn1)C1CCCN(Cc2cn[nH]c2-c2cc3ccccc3o2)C1 (stereo not drawn) | – | 0.488% |
| O=c1[nH]c2cc(Br)cnc2nc1/C=C(\O)c1ccc(F)cc1 | 18.4 µM (active) | – |
| CCOC(=O)c1cc2n(c1/N=C/N(C)C)-c1ccccc1C2=O | 16.4 µM (active) | – |
| COc1ccc(-c2nc3cnccn3c2NC2CCCCC2)cc1-c1cccc(Cl)c1 | – | -10.6% |
| N#C/C(=C\c1ccc(N2CCOCC2)o1)C(=O)NCCc1ccccc1 | 3.26 µM (active) | – |
| COc1ccc(OCCCC(=O)N2CCN(S(=O)(=O)c3cccc(F)c3)CC2)cc1 | – | 2.87% |
| COc1ccc(N=Cc2c(O)c3ccccc3n2C(C)=O)cc1 | 14.6 µM (active) | – |
| Cc1cccc(N2CCN(Cc3cn(C)nc3-c3ccccc3F)CC2)n1 | 5.59 µM (active) | – |
| O=C1N/C(=N\N=C\c2ccco2)SC1Cc1ccccc1[N+](=O)[O-] (stereo not drawn) | – | -1.06% |
| N#CC(C#N)=C1C=C2C=C(N3CCOCC3)CCC2CC1 (stereo not drawn) | – | 51.3% |
| CCCCn1c(N)c(N(CC(C)C)C(=O)Cc2ccc(S(=O)(=O)N3CCOCC3)s2)c(=O)[nH]c1=O | 18.4 µM (active) | – |
| COc1ccc(/C=C2\Oc3cc(OC(=O)N4CCOCC4)ccc3C2=O)c(OC)c1 | – | -18.4% |
| O=S(=O)(Nc1nc2ccccc2nc1Nc1cccc(S(=O)(=O)N2CCCCC2)c1)c1ccccc1 | 20.6 µM (active) | – |
| CCCN1CCC(=NNc2ccc(S(=O)(=O)N3CCOCC3)cc2[N+](=O)[O-])CC1 | 14 µM (active) | – |
| Cc1cn2c(N)c(C=C3C=C(Cl)C(=O)C(Cl)=C3)c(=O)nc2s1 | – | 34.2% |
| CC1(C)CCN2CCC(C)(C)c3c(O)ccc1c32 | 5.59 µM (active) | – |
| CCN(CC)c1ccc(/C=C/c2ccnc3ccccc23)cc1 | 14.6 µM (active) | – |
| CCCN1CCc2c(sc(NC(=O)c3ccc(S(=O)(=O)N(C)c4ccccc4)cc3)c2C(=O)NC)C1 | 18.4 µM (active) | – |
| COc1ccccc1N1CCN(c2ncnc3c2oc2ccccc23)CC1 | 3.14 µM (active) | – |
| Cc1ccc(Cn2c(SCc3ccc(C(=O)NC4CCCC4)cc3)nc3ccncc32)cc1 | – | -1.29% |
| CCN(CC)C(=O)c1ccc(/C=C/c2c[nH]c3ccccc23)[n+](C)c1 | 20.6 µM (active) | – |

| Structure (SMILES) | Potency | max response |
| --- | --- | --- |
| COc1ccc(N=Cc2c(O)n(-c3cccc(C)n3)c(=O)c3ccccc23)c(OC)c1 | 6.51 µM (active) | – |
| Cc1ccc2nc(/C(C#N)=C\c3ccc([N+](=O)[O-])o3)[nH]c2c1 | 18.4 µM (active) | – |
| Cc1ccc(-c2nc(C=Nc3ccc(O)cc3)c(O)o2)cc1 | – | -18.6% |
| CCN(CC)c1ccc2cc(-c3nnc(-c4ccccc4)o3)c(=O)oc2c1 | – | 49.6% |
| CCOC(=O)N1CCc2c(sc3c2C(=O)NC(c2ccc(N(C)C)cc2)N3)C1 (stereo not drawn) | 4.11 µM (active) | – |
| CC1(C)Cc2c(sc3ncnc(NNC(=S)NCc4ccccc4)c23)CO1 | 12.5 µM (active) | – |
| COc1cc(C(=O)Nc2ccc(C)cc2)c2ccccc2n1 | 2.5 µM (active) | – |
| Nc1[nH]c2cc([N+](=O)[O-])ccc2c1-c1ccccn1 | 4.61 µM (active) | – |
| COc1cnc(-c2ccccn2)nc1Oc1ccc(F)cc1F | – | -4.73% |
| Cc1cccn2c(=O)c3cc(C#N)c(=NC(=O)c4cccs4)n(CCCOC(C)C)c3nc12 | – | -8.85% |
| Cc1cc2nc3c(=O)n(Cc4ccccc4)c(=O)[nH]c3nc2cc1N | 6.27 µM (active) | – |
| Cc1ccc(C)c(Cn2c(=O)n(CCCC(=O)NCc3ccco3)c(=O)c3sccc32)c1 | 14 µM (active) | – |
| CNc1cncc(-c2cc(C)c(O)c(C)c2)n1 | 4.98 µM (active) | – |
| COc1ccc(S(=O)(=O)NCc2ccccn2)cc1NC(=O)c1ccc(C)cc1 | 11.2 µM (active) | – |
| COc1ccc(S(=O)(=O)N2CCN(C(=O)c3ccc([N+](=O)[O-])o3)CC2)cc1 | – | -0.426% |
| COc1ccc(-c2cnc3c(NC=O)cc(-c4ccoc4)cn23)cc1OC | 11.2 µM (active) | – |
| COCCNC(=S)N/N=C(\C)c1ccc(OC(F)F)cc1 | – | -0.557% |
| Nc1c(C(=O)c2ccccc2)sc2snc(SCC(=O)c3ccccc3)c12 | 14 µM (active) | – |
| COc1cc(OC)cc(C(=O)Nc2ccc(N3CCN(C(=O)c4cccs4)CC3)cc2)c1 | 6.27 µM (active) | – |
| CC(C)(C)OC(=O)NCc1ccc(NC(=O)c2nc[nH]c2C(=O)NCCCNC(=O)c2[nH]cnc2C(=O)Nc2ccc(CNC(=O)OC(C)(C)C)cc2)cc1 | – | 4.7% |
| O=C(Cc1nc2ccccc2[nH]c1=O)c1ccc(Cl)cc1 | 1.03 µM (active) | – |
| CN(C)CCN(C(=O)/C=C/c1cccs1)c1nc2c(F)cc(F)cc2s1 | – | -22.8% |
